Inconclusive results are not listed. Where a call stands in place of a potency, no number is given. Unmarked numbers belong to inactive results. Calls of active or inactive are those of the source. The call rests on the fitted dose curve; in most records, active means well fitted inhibition curve with a large enough effect; inconclusive means small, poorly fitted or top-dose-only effect; inactive means flat fitted curve, though single readings scatter.

Sequence of Calcium and integrin-binding protein 1 (Homo sapiens) (Q99828 whole entry, looked up): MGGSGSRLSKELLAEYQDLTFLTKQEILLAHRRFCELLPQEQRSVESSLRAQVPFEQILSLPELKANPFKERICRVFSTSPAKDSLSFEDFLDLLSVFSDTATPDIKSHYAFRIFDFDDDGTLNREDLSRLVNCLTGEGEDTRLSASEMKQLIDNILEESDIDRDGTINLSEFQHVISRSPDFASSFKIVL

The target in this test is Calcium and integrin-binding protein 1 (Homo sapiens) (UniProt Q99828). The test can be described thus: Primary qHTS for Identification of Calcium Integrin Binding Protein 1 (CIB1) Competitor (AID 1508620).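 Further: GST tagged CIB1 binding a fluorescein labelled alphaIIb integrin peptide tracer; top concentration of the series differs between compounds.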 The note with it: CIB1-GST / FITC-alphaIIb peptide fluorescence polarization; series mostly up to 57.7 µM. The source says:
Assay Provider: Ulhas P. Naik, PhD Sidney Kimmel Medical College Thomas Jefferson University, Philadelphia, PA Primary function of platelets is to maintain hemostasis. At the site of vascular injury, platelets adhere to adhesive proteins such as collagen and von Willebrand factor. Adherent platelets are activated and generate soluble platelet agonists such as thrombin, ADP and thromboxane A2. Following exposure of circulating platelets to these agonists, results in platelet shape change, granule secretion and activation of platelet integrin alphaIIb-beta3. Ligand binding to activated integrin alphaIIb-beta3 triggers outside-in signaling, leading to platelet aggregation, stabilization of platelet plug, and clot retraction. Upon atherosclerotic plaque rupture also causes platelet plug formation, which underlies a number of cardiovascular diseases such as myocardial infraction and stroke. A number of anti-platelet drugs such as aspirin, clopidogrel, prasugrel, vorapaxar, and eptifibatide are currently available to prevent the thrombotic complications. However, these anti-platelet agents have several limitations including inherent variability in individual responses, developing resistance, and serious bleeding side effects. For these reasons they are not suitable for long-term protection. Based on the experiences with current anti-platelet drugs, it appears that the most useful therapeutic approach is to intersect the secondary responses such as integrin outside-in signaling or recruitment of platelets by TxA2 and secreted ADP. Compounds, which can largely preserve the primary hemostatic function of platelets but inhibit secondary response will be most desired therapeutic agents for treatment of cardiovascular disease. CIB1 is a calcium integrin binding protein, which specifically interact with the alphaIIb subunit of integrin alphaIIb-beta3. Binding of CIB1 to alphaIIb regulates the outside-in signaling in platelets, which is needed for thrombus stabilization and thrombus growth. […] Therefore, we propose that discovery of a small molecule that can prevent the association of CIB1 and alphaIIb-beta3 will be a potential anti-platelet agent that can block the thrombus formation without undue effect on hemostasis. Reference: [1] Naik MU, Nigam A, Manrai P, et al. CIB1 deficiency results in impaired thrombosis: the potential role of CIB1 in outside-in signaling through integrin alpha IIb beta 3. J Thromb Haemost.
PROTOCOL TABLES SEQUENCE No. (1, 2, 3, etc.); […] (e.g., Cells, Incubation, Reagent, etc.); VALUE and DESCRIPTION. 1; Reagent; 3 uL; Protein or buffer (4/3x) 2; Compound; 46 nL; Control inhibitor / compound library 3; Time; 15 min; Room temperature incubation 4; Reagent; 1 uL; Fluorescent labeled peptide (4x) 5; Time; 1000 rpm; Centrifuge 6; Time; 15 min; Room temperature incubation 7; Detection; Ex 480/ Em 540; ViewLux Fluorescence Read NOTES (numbers refer to sequence above) 1; Protein Mixture: C1B1-GST (final concentrations of 1 uM). […] 3; Room temperature incubation. 4; Fluorescent Labeled Peptide: FITC-aIIb (final concentration of 100 nM). Sequence of alphaIIb peptide: Acetyl-[…]-FITC (purity is 95.83%). 5; Centrifuge 1000 rpm (164 g) for 15 seconds. 6; Room temperature incubation. 7; ViewLux Fluorescent Polization Read: excitation = 480(20) / emission = 540(25) S and P; FITC Dichroic mirror.
As to `C=C1CCC2C(C)(C)CC(=O)CC2(C)C1CCC(C)CCOC(C)=O` (stereo not given), the Potency result is “inactive”.

Consider `CCN[C@@H]1C[C@H](N)[C@@H](O[C@H]2OC(CN)=CC[C@H]2N)[C@H](O)[C@H]1O[C@H]1OC[C@](C)(O)[C@H](NC)[C@H]1O`, for which the Potency result was “inactive”.

In the case of `CCCCN(CCCC)C(=O)CN1C[C@H](c2ccc3c(c2)OCO3)[C@@H](C(=O)O)[C@@H]1c1ccc(OC)cc1`, the Potency entry is “inactive”.

Regarding `O=C(O)c1cc(O[C@@H]2O[C@H](CO[C@@H]3OC[C@@H](O)[C@H](O)[C@H]3O)[C@@H](O)[C@H](O)[C@H]2O)c2ccccc2c1O`, the Potency entry is “inactive”.

Regarding `CCOC(=O)c1c(C)nn(-c2cccc([N+](=O)[O-])c2)c1C`, the Potency entry was “inactive”.

Consider `CC1=CC(=O)OC(C)(CC(C)(O)C(=O)O)C1` (stereo not given), for which the Potency entry is “inactive”.

Regarding `COc1cc(/C=C/C(=O)OC[C@H]2O[C@H](O[C@]3(CO)O[C@H](CO)[C@@H](O)[C@@H]3O)[C@H](O)[C@@H](O)[C@@H]2O)cc(OC)c1O`, the Potency entry was “inactive”.

With `OCc1ccccc1O[C@@H]1O[C@H](CO)[C@@H](O)[C@H](O)[C@H]1O`, the Potency result is “inactive”.

As to `O=c1c2ccccc2nc2n1CCC2O` (stereo not given), the Potency entry was “inactive”.

`COC1C=C([C@@H]2CC=C3[C@@]4(C)C(CC[C@]32C)[C@@]2(C)C=CC(=O)C(C)(C)C2C[C@H]4OC(C)=O)C(=O)O1` (stereo not given in full): the Potency entry was “inactive”.

Regarding `CC1(C)CCCC2(C)C3=C(C(=O)OC3O)C(O)CC12` (stereo not given), the Potency entry was “inactive”.

As to `C[C@@H]1CC[C@]2(C)C(C[C@@H](O)[C@H](O)[C@]23CO3)[C@@]1(C)CCc1ccoc1` (stereo not given in full), the Potency result was “inactive”.

For the compound `CC1(C)C[C@H]2C3=CCC4[C@@]5(C)CC[C@H](O[C@H]6O[C@H](C(=O)O)[C@@H](O)[C@H](O)[C@H]6O[C@H]6O[C@H](CO)[C@@H](O)[C@H](O)[C@H]6O[C@@H]6O[C@H](CO)[C@@H](O)[C@H](O)[C@H]6O)[C@](C)(CO)C5CC[C@@]4(C)[C@]3(C)CC[C@@]2(C)[C@H](O[C@@H]2OC[C@H](O)[C@H](OC3O[C@H](CO)[C@@H](O)[C@H](O)[C@H]3O)[C@H]2O)[C@@H]1O` (stereo not given in full), the activity change, negative = inhibition is -7.85% [at 12.4 µM].

Consider `OCC1OC(Oc2cc(O)c3c(c2)OC(c2ccc(O)cc2)C(O)C3)C(O)C1O` (stereo not given), for which the Potency result is “inactive”.

Turning to `CCCC(N[C@@H](C)C(=O)N1[C@H](C(=O)O)C[C@@H]2CCCC[C@@H]21)C(=O)OCC` (stereo not given in full), the Potency entry is “inactive”.

With `C=C1C[C@]23C[C@H]1CC[C@H]2[C@@]12C=C[C@H](O)[C@@](C)(C(=O)O1)[C@H]2[C@@H]3C(=O)O`, the Potency entry was “inactive”.

For the compound `C[C@@H]1C[C@H](O)/C=C/[C@H](O)[C@@H](O)CC(=O)O1`, the Potency entry was “inactive”.

On to `CC1CCC2C(C(=O)O)=CC3C(O)C(C)(C)CC123` (stereo not given), for which the Potency result is “inactive”.

On to `CC(=O)OC[C@]1(O)[C@H]2[C@H](OC(=O)CC(C)C)OC=C(CO[C@@H]3O[C@H](CO)[C@@H](O)[C@H](O)[C@H]3O)[C@H]2C[C@@H]1O`, for which the Potency entry was “inactive”.

On to `C=C[C@](C)(CC/C=C(\C)C(=O)O)O[C@@H]1OC[C@H](O)[C@H](O)[C@H]1O`, for which the Potency entry is “inactive”.

Consider `Nc1nonc1C(=Nc1ccc(F)c(Cl)c1)NO`, for which the Potency result was “inactive”.

Regarding `C=C1CC23CC1(O)CCC2C1=CC2OC(=O)C(C)(C2O)C1C3C(=O)O` (stereo not given), the Potency result was “inactive”.

On to `COc1cc(C[C@H]2COC(=O)[C@@H]2Cc2ccc(O)c(OC)c2)ccc1O`, for which the Potency entry was “inactive”.

For the compound `CC[C@H](/C=C/[C@@H](C)[C@H]1CC[C@H]2[C@@H]3CC=C4C[C@@H](O)CC[C@]4(C)[C@H]3CC[C@]12C)C(C)C`, the activity change, negative = inhibition was 1.65% [at 12.4 µM].

On to `O=C(/C=C/c1ccccc1)OCC1=CC[C@@H]2C(C(=O)O)=CO[C@@H](O[C@@H]3O[C@H](CO)[C@@H](O)[C@H](O)[C@H]3O)[C@H]12`, for which the Potency result is “inactive”.

Regarding `CC1(C(=O)O)CCCC2(C)C1CCC13CC(CCC21)C1(CO)OC31` (stereo not given), the Potency entry was “inactive”.

On to `Clc1ccc(CN[C@H]2CCN(c3ncc(Br)cn3)C2)c(Cl)c1`, for which the Potency result was “inactive”.

For `Cc1nn(C)c2c1C(c1ccc(C(F)(F)F)cc1)C(C#N)=C(N)O2` (stereo not given), the Potency result was “inactive”.

For `CO[C@@]12CC3[C@@H]([C@@H](O)[C@@H](OC(C)=O)C4[C@](C)(COC(C)=O)CCC[C@]34C)[C@@H](C)C1=CC(=O)O2` (stereo not given in full), the Potency entry is “inactive”.

`O=C(OCC12OC1C=CC(OC(=O)c1ccccc1)C2O)c1ccccc1` (stereo not given): the Potency entry is “inactive”.

In the case of `CC(C)CC1(C(=O)OCc2ccc(O[C@@H]3O[C@H](CO)[C@@H](O)[C@H](O)[C@H]3O)cc2)CC(=O)OC(C(=O)O)CC(=O)OCC2OC(O1)C(OC(=O)/C=C/c1ccc(O)cc1)C(O)C2O` (stereo not given in full), the Potency result was “inactive”.

For `CC(=O)O[C@@H]1[C@H](O[C@@H]2OC[C@](O)(CO)[C@H]2O)[C@@H](O[C@@H]2O[C@@H](C)[C@H](O)[C@@H](O)[C@H]2O)[C@H](OC(=O)[C@]23CCC(C)(C)C[C@H]2C2=CCC4[C@@]5(C)C[C@H](O)[C@H](O[C@@H]6O[C@H](C(=O)O)[C@@H](O)[C@H](O)[C@H]6O)[C@@](C)(C(=O)O)C5CC[C@@]4(C)[C@]2(C)CC3)O[C@@H]1C` (stereo not given in full), the Potency entry is “inactive”.

In the case of `CCC(=O)O[C@]1(C(=O)CCl)[C@@H](C)C[C@H]2[C@@H]3C[C@H](F)C4=CC(=O)C=C[C@]4(C)[C@@]3(F)[C@@H](O)C[C@@]21C`, the Potency entry was “inactive”.

Regarding `COc1cc(/C=C/C(=O)O[C@H]2[C@H](OC(=O)/C=C/c3cc(OC)c(O)c(OC)c3)O[C@H](CO[C@@H]3O[C@H](CO)[C@@H](O)[C@H](O)[C@H]3O)[C@@H](O)[C@@H]2O)ccc1O`, the Potency entry was “inactive”.

In the case of `CC(=O)NC(CCC(=O)O)C(=O)NCCc1ccc(O)cc1` (stereo not given), the Potency entry was “inactive”.

For the compound `Cc1nn(C)c(COc2ccc(N3CCN(S(=O)(=O)N(C)C)CC3)cc2)c1-c1cccc2c(CCCOc3cccc4ccccc34)c(C(=O)O)n(CCN3CCOCC3)c12`, the Potency entry is “inactive”.

On to `C[C@H]1[C@H](C)CC[C@]2(C(=O)O[C@@H]3O[C@H](CO)[C@@H](O)[C@H](O)[C@H]3O)CC[C@]3(C(=O)O)C(=CCC4[C@@]5(C)CC[C@H](O[C@@H]6O[C@H](CO)[C@@H](O)[C@H](O)[C@H]6O)C(C)(C)C5CC[C@]43C)[C@H]12` (stereo not given in full), for which the Potency result is “inactive”.

For the compound `COc1cc2c(cc1O)C1(Cc3ccc4c(c3C1=O)OCO4)N(C)CC2` (stereo not given), the Potency entry is “inactive”.

In the case of `OCC1=CC[C@@H]2C=CO[C@@H](O[C@@H]3O[C@H](CO)[C@@H](O)[C@H](O)[C@H]3O)[C@H]12`, the Potency result was “inactive”.

Regarding `CC(C)CNC(=O)/C=C/CCCCc1ccc2c(c1)OCO2`, the Potency result is “inactive”.
